In all, about 330,000 compounds went through this assay and about 660 (0.2%) were called active.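 How the source made its calls: active means inhibition of at least 40% at 10 µM in the primary screen; inactive means the rest.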 Many of the other results were omitted from the sample, so actives are more common in it than they were.
System: intestinal alkaline phosphatase [Mus musculus]
Assay: inhibitors of mouse IAP, primary screen, biochemical, luminescence, uHTS (AID 2806);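 further: plate controls were DMSO with enzyme for no effect and no enzyme wells for full effect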
Settings: purified mouse IAP, CDP-Star luminescence, 30 min; at 10 µM; active compounds read high

Row | SMILES | inhibition
1 | COC(=O)c1ccc(CNC(=O)C2CCC(=O)N(Cc3cccc(F)c3)C2)cc1 (stereo not given) | 2.3% (inactive)
2 | CCC(=O)Nc1ccc(-c2ccc(N3CCCCC3)nn2)cc1 | 6.7% (inactive)
3 | COc1cc(/C=N/NC(=O)CCc2n[nH]c(=O)[nH]c2=O)ccc1O | -0.9% (inactive)
4 | CCOc1ccc(NS(=O)(=O)c2cc(C)c(C)cc2C)cc1 | -7.7% (inactive)
5 | O=C1C=C(c2cc(C(F)(F)F)cc(C(F)(F)F)c2)C[C@@H](c2ccc3c(c2)OCO3)C1 | 13.5% (inactive)
6 | CS(=O)(=O)N(CC(=O)NC1CCCC1)Cc1ccc(F)cc1 | 3.3% (inactive)
7 | FC(F)(F)c1nnc2c3ccccc3c(Cl)nn12 | -3.6% (inactive)
8 | Cc1ccccc1NC(=O)C1CCCN(C(=O)NCc2ccccc2)C1 (stereo not given) | -10.1% (inactive)
9 | CC(C)OC(=O)c1cc(NC(=O)C2C3CCC(O3)C2C(=O)O)cc(C(=O)OC(C)C)c1 (stereo not given) | 7.3% (inactive)
10 | Cc1cc(-c2ccc(S(=O)(=O)N3CCc4ccccc4C3)s2)on1 | 4.5% (inactive)
11 | CN1CCCc2cc(C#N)c(=O)[nH]c21 | 5.2% (inactive)
12 | O=C(CCC(=O)OCc1cccc(C(=O)Oc2ccccc2)c1)Nc1cccc2ccccc12 | 3.6% (inactive)
13 | O=C(N1CCCCC1)N1CCN(C(=O)N2CCCCC2)CC1 | -1.7% (inactive)
14 | CCCCN(C)CCNC(=O)C1CCCN(S(=O)(=O)c2cccc3nsnc23)C1 (stereo not given) | 4.9% (inactive)
15 | CCN(CC)S(=O)(=O)c1cc(C(=O)Nc2ccccn2)ccc1C | 0.4% (inactive)
16 | CC1CCCCN1S(=O)(=O)CCNC(=O)c1ccccc1 (stereo not given) | 8.6% (inactive)
17 | Fc1ccccc1/C=C1\CCCC2=C1Nc1ncnn1C2c1ccccc1F (stereo not given) | 0% (inactive)
18 | CCOC(=O)C(NS(=O)(=O)c1ccc(C)cc1)(C(F)(F)F)P(=O)(OCC(C)C)OCC(C)C (stereo not given) | 2.8% (inactive)
19 | Nc1ccccc1Sc1cc(Cl)nnc1Cl | 2.3% (inactive)
20 | O=C(CNS(=O)(=O)c1ccccc1)N1CCN(C(=O)c2ccco2)CC1 | 2.1% (inactive)
21 | CCCC(=O)Nc1ccc(C(=O)N/N=C/c2ccc[nH]2)cc1 | 40.9% (active)
22 | Cc1cc(C)c(S(=O)(=O)NCCCN2CCOCC2)cc1Br | 6.6% (inactive)
23 | COc1cc(/C=C/C(=O)O)cc(S(=O)(=O)Nc2ccccc2C(=O)NCCc2ccccc2)c1OC | -5.2% (inactive)
24 | Cc1c(NC(=O)C(=O)N/N=C/c2cccs2)c(=O)n(-c2ccccc2)n1C | 5.7% (inactive)

Row | SMILES | inhibition
25 | CCOC(=O)c1cc(-c2ccccc2C)n(Cc2cc(C)no2)n1 | -6.2% (inactive)
26 | Cc1ccc(C)c(NC(=O)CSc2nc3c(oc4ccccc43)c(=O)n2-c2ccccc2)c1 | 2.2% (inactive)
27 | COc1ccc(CNC(=O)C2CCCC2)cc1 | 4.3% (inactive)
28 | CCc1ccc(Nc2ncc3c(n2)CC(c2ccco2)CC3=O)cc1 (stereo not given) | 41.4% (active)
29 | CCNC(=O)N1CCN(S(=O)(=O)c2ccc3c(c2)OCCCO3)CC1 | -17.6% (inactive)
30 | CSCCC1NC2(C(=O)Nc3ccc(Cl)cc32)[C@@H]2C(=O)N(C3CCCC3)C(=O)[C@H]12 (stereo not given in full) | 3.1% (inactive)
31 | S=c1[nH]nc2c3c4c(sc3ncn12)CCCC4 | 12.3% (inactive)
32 | COc1ccccc1CNC(=O)CSc1nc(=O)n(Cc2ccncc2)c2c1CCC2 | -1.4% (inactive)
33 | CCN(CC)P(=O)(C(NC(=O)OC)C(F)(F)C(F)(F)C(F)(F)C(F)F)N(CC)CC (stereo not given) | 1.2% (inactive)
34 | Cc1ccccc1CN1CCC(C(=O)Nc2ccc(Oc3cccnc3)cc2)CC1 | -39.6% (inactive)
35 | Cc1ccc2c(c1)NC(=O)[C@@]1(C)[C@@H](c3ccccc3)[C@H]3COc4ccc(Cl)cc4[C@@H]3N1C2=O | -2.6% (inactive)
36 | C=CC1C(OC2OC(CO)C(O)C(O)C2O)OC=C(C(=O)OC)C1CC1CC(=O)CC(CC(=O)CCc2ccc(O)cc2)O1 (stereo not given) | 6.5% (inactive)
37 | O=C(CS(=O)(=O)c1ccccc1)Nc1ccc(S(=O)(=O)Nc2ccccn2)cc1 | 6.7% (inactive)
38 | O=C(CCCN1C(=O)/C(=C/c2cccs2)SC1=S)Nc1ccc(O)cc1 | 10.9% (inactive)
39 | C=CCn1c(SCc2nnc(-c3ccccc3)o2)nnc1C(O)c1ccccc1 (stereo not given) | -0.4% (inactive)
40 | O=C(Nc1ncc2c(n1)CC(c1ccco1)CC2=O)c1ccc(Cl)cc1 (stereo not given) | 0.8% (inactive)
41 | CN(/C(=N/S(=O)(=O)c1cccs1)c1ccccc1)c1ccc(O)cc1 | -15.8% (inactive)
42 | COc1ccc(OC)c(-c2csc(NC(=O)C3=NNC(=O)CC3)n2)c1 | 11.3% (inactive)
43 | CCCCC(=O)Nc1ccc2c(c1)C(=O)NC2=O | 7% (inactive)
44 | COc1cccc(N(C(=O)CNC(=O)c2ccco2)C(C(=O)NC2CCCCC2)c2cccnc2)c1 (stereo not given) | -11.8% (inactive)
45 | Cc1c(CC(=O)NCC(=O)NCC(=O)O)c(=O)oc2cc3oc4c(c3cc12)CCCC4 | 3.6% (inactive)
46 | CCC(=O)Nc1c(S(=O)(=O)c2ccccc2)c2nc3ccccc3nc2n1Cc1ccccc1 | 2.7% (inactive)
47 | Clc1ccccc1CSc1nnc(-c2ccco2)c(-c2ccco2)n1 | 60.4% (active)
48 | Cc1[nH]c2ccccc2c1-c1ccc(Cl)nn1 | 4.1% (inactive)

Row | SMILES | inhibition
49 | COc1ccc(N2CCN(S(=O)(=O)c3cc4c5c(c3)C(C)C(=O)N5CCC4)CC2)cc1 (stereo not given) | -7.1% (inactive)
50 | CCC(=O)c1ccc(OCC(=O)OCC(=O)N2CCc3ccccc3C2)cc1 | 2.5% (inactive)
51 | NC(=O)NC(=O)CSc1nc2cc([N+](=O)[O-])ccc2n1-c1cccc(C(F)(F)F)c1 | 14.7% (inactive)
52 | O=C(Nc1nnc(CCOCCOCCc2nnc(NC(=O)c3ccco3)s2)s1)c1ccco1 | 0.5% (inactive)
53 | Cc1ccccc1CN1C[C@@H]2C[C@@H](c3ccc4nsnc4c3)N3CCC[C@@]23C1=O | 4% (inactive)
54 | COc1cccc(C(=O)OCc2cc(=O)oc3c(C)c(C)ccc23)c1OC | 8.2% (inactive)
55 | CN(C(=O)C1CCN(c2ncnc3c2nc2n3CCCCC2)CC1)C1CCCCC1 | -5% (inactive)
56 | Cc1nnc(SCC(=O)Nc2ncc3c(n2)CC(C)(C)CC3=O)s1 | 8.5% (inactive)
57 | CCCCCCCCCOC1OC(CO)C(O)C(O)C1NC(C)=O (stereo not given) | 3.6% (inactive)
58 | Cc1ccc(S(=O)(=O)NCCSC(C)(C)C)cc1 | -3.9% (inactive)
59 | O=C1/C(=C\c2ccccc2Cl)SC(=S)N1CCC(=O)N1CCCc2ccccc21 | 23.1% (inactive)
60 | COc1cccc(CCNC(=O)c2cccc(NC(=O)C3=C(C)OCCS3)c2)c1 | -9.8% (inactive)
61 | O=[N+]([O-])c1ccc(N2CCNCC2)cc1NCc1cccnc1 | 3% (inactive)
62 | COc1ccc(OC)c(-c2csc(NC(=O)COC(=O)C3CC3)n2)c1 | 6.9% (inactive)
63 | CCOc1ccc(N2C(=O)CN(c3cccc4ccccc34)C2=S)cc1 | -14.2% (inactive)
64 | Cc1ccccc1OCC(=O)N(Cc1cccc(F)c1)C1CCS(=O)(=O)C1 (stereo not given) | -3.3% (inactive)
65 | CCc1sc(C(=O)N2CCN(CC(=O)Nc3cccc(F)c3)CC2)cc1C | 6.1% (inactive)
66 | Cc1ccc(N2C(=O)c3ccccc3C2(O)c2ncc[nH]2)cc1 (stereo not given) | -9% (inactive)
67 | CCc1ccc(N(CC)c2ncnc3nc[nH]c23)cc1 | 7.5% (inactive)
68 | CC(=O)Nc1ccc(C(=O)/C=C/c2ccc[nH]2)cc1 | 1.1% (inactive)
69 | Nc1ccc2nc3c(=O)[nH]c(=S)[nH]c3nc2c1 | 70.9% (active)
70 | O=C1N[C@H](Cc2ccccc2)C(=O)N[C@H]1Cc1cn(S(=O)(=O)c2ccccc2)c2ccccc12 | -8% (inactive)

From PubChem BioAssay AID2806 (Sanford-Burnham Center for Chemical Genomics, 2010)
